Measured values: PubChem BioAssay (NCI)
“And” between values parts separate entries of the source, which are not always exact repeats. Equal entries are not always repeated. About 79,000 compounds went through this panel and 15% of them were active in at least one assay; those are over-represented in the sample as a whole. No stated cut-off is given here; in the data, active means growth inhibition above about 70%; inactive means the rest.

How the values were obtained:
[1] = NCI Yeast Anticancer Drug Screen. Data for the rad50 strain (AID 155);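 further: 0% = growth of vehicle-only cultures of the same strain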; settings: S. cerevisiae rad50 strain growth inhibition; at 50.0 µM; stronger effect = higher value
How it was run: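 Growth of the mutant yeast was measured after compound exposure and referenced to vehicle-treated cultures.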

[2] = NCI Yeast Anticancer Drug Screen. Data for the mec2-1 strain (AID 157); settings: S. cerevisiae mec2-1 strain, at 50.0 µM, stronger effect = higher value
How it was run: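 Test agents were screened against the mec2-1 yeast strain, with defined DNA repair or cell cycle alteration. Growth was scored as inhibition against vehicle-only controls.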

[3] = NCI Yeast Anticancer Drug Screen. Data for the sgs1 mgt1 strain (AID 161);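 further: 0% = growth of cultures given vehicle only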; settings: S. cerevisiae sgs1 mgt1 strain, at 50.0 µM, stronger effect = higher value
How it was run: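 Mutant yeast exposed to compound; growth scored against vehicle-only wells.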

[4] = NCI Yeast Anticancer Drug Screen. Data for the cln2 rad14 strain (AID 165);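 further: 0% = growth equal to vehicle treated cultures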; settings: S. cerevisiae cln2 rad14 strain, at 50.0 µM, stronger effect = higher value
How it was run: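 Growth of compound-exposed yeast (cln2 rad14 genotype) measured and expressed as inhibition relative to vehicle.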

[5] = NCI Yeast Anticancer Drug Screen. Data for the bub3 strain (AID 167); settings: S. cerevisiae bub3 mutant strain, at 50.0 µM, stronger effect = higher value
How it was run: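 Whole-cell yeast assay. The mutant strain was incubated with compounds, and growth inhibition was determined by comparison with vehicle-treated cells.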

[6] = NCI Yeast Anticancer Drug Screen. Data for the mlh1 rad18 strain (AID 175); settings: S. cerevisiae mlh1 rad18 strain growth inhibition; at 50.0 µM; stronger effect = higher value
How it was run: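 In this whole-cell yeast screen, a strain with altered DNA damage repair is challenged with compound, and its growth is measured against matched vehicle-treated controls.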

Measured: growth inhibition

CC(=O)OCC(=O)c1ccc(-c2ccccc2)cc1
inactive: [1] 6.55% and 7.65% | [2] -14.8% and 4.5% | [3] 14.1% | [4] 8.35% and -22.8% | [5] 39.9% and 28.6% | [6] 18.8% and 23.9%

Cc1ccc(N=Nc2c(O)ccc3cc(S(=O)(=O)O)ccc23)cc1
inactive: [1] 50.9% and 4.8% | [2] -15.5% and -2.8% | [3] 9.8% and 5.85% | [4] -6.85% and -6.7% | [5] -32.6% and 8.05% | [6] 22.8% and 9.35%

O=C1Nc2c(cc([N+](=O)[O-])cc2[N+](=O)[O-])C1=O
inactive: [1] -8.6% and 3.1% | [2] 7.6% and -0.75% | [3] -5.1% and 2.05% | [4] -0.05% and -12.1% | [5] -2.4% and 3.95% | [6] -1.1% and 2.6%

Nc1ccc(C(=O)O)c(O)c1
inactive: [1] -8.6% and 15.1% | [2] -7.4% and -2.45% | [3] -4.15% and -14.9% | [4] -40.9% and 1.75% | [5] 0.25% and -2.25% | [6] -8.05% and 24.8%

Nc1cc2ccc(S(=O)(=O)O)cc2cc1S(=O)(=O)O
inactive: [1] 44.5% and 10.7% | [2] 14.8% and 10.9% | [3] 17.6% and -1.75% | [4] -12.3% and -14.9% | [5] 8.8% and 11.2% | [6] 29.5% and 35.3%

CCN1C(=O)C=CC1=O
inactive: [1] 3.4% and -19.9% | [2] -2.55% and 13.7% | [3] 11.8% and -8.5% | [4] 6.8% and -30% | [5] 8.8% and -25.5% | [6] 3.55% and -15.4%

O=C(O)CCC(=O)c1ccc2ccccc2c1
inactive: [1] 60% and 8.8% | [2] 21.6% and 6.95% | [3] 44.8% and -5.7% | [4] 11.2% and -14.1% | [5] 9.15% and -23.1% | [6] 44.2% and 40.7%

Nc1ccc(C(=O)NCC(=O)O)cc1
inactive: [1] 13.4% and 10.3% | [2] 3.65% and -4.8% | [3] 3.25% and 5.05% | [4] -41.3% and 15.2% | [5] 6.75% and -3.5% | [6] 0.4% and 16.7%

Cc1cc(C(=O)O)c(CN2C(=O)c3ccccc3C2=O)c(=O)n1C
inactive: [1] -11.3% and -1.15% | [2] 20.4% and -14.3% | [3] 2.45% and -7.1% | [4] -6.3% and 6.85% | [5] 12.1% and -19.1% | [6] -18.9% and 9.45%

COc1ccc(-c2nc(SC3OC(COC(C)=O)C(OC(C)=O)C(OC(C)=O)C3OC(C)=O)n(C3OC(COC(C)=O)C(OC(C)=O)C(OC(C)=O)C3OC(C)=O)c(=O)c2C#N)cc1 (centres undefined)
inactive: [1] 11.2% and -3.9% | [2] 8.85% and -1% | [3] 22.4% and 18.1% | [4] -6.15% and -19.5% | [5] 3.35% and 14.9% | [6] -12.7% and -3.55%

COc1ccc(-c2[nH]c(=O)n(C3OC(CO)C(O)C(O)C3O)c(=O)c2C#N)cc1 (centres undefined)
inactive: [1] 7.65% and 19.9% | [2] 5.4% and 6.1% | [3] -8.55% and 1.1% | [4] 36.9% and 13.5% | [5] 6.95% and 7.6% | [6] -78.4% and -59%

NC(CCCc1ccccc1)C(=O)O (centres undefined)
inactive: [1] 7.05% and 3.35% | [2] -7.4% and 0.65% | [3] -5.15% and 1.45% | [4] -77% and -22.5% | [5] 20.6% and -1.2% | [6] -26.9% and -10%

CCCN=C(N)C(N)=NCCC (tested in a mixture with another compound)
inactive: [1] 0.4% and 6.5% | [2] -3.95% and 7.35% | [3] 9% and 26.4% | [4] -21.4% and 7.55% | [5] 12.6% and 3.75% | [6] 6.65% and 10%

COC1OC2COC(c3ccccc3)OC2C(OC(C)=O)C1OC(C)=O (centres undefined)
inactive: [1] 15.4% and 5.85% | [2] 10.2% and 6.9% | [3] 2.1% and 4.05% | [4] 2.4% and 2.9% | [5] 38.8% and 10% | [6] 19.9% and -14.9%

COC1OC2COC(C)(C)OC2C1NS(=O)(=O)Cc1ccccc1 (centres undefined)
inactive: [1] 2.8% and 0.75% | [2] -6.85% and -9.65% | [3] -2.1% and -4.05% | [4] -32.6% and -34.1% | [5] -3.45% and -11.8% | [6] -14.1% and -6.35%

CC(C)(SCc1ccccc1)C(N)C(=O)O (centres undefined)
inactive: [1] 8.05% and -6.85% | [2] 10.3% and -17% | [3] 1.65% and -33.1% | [4] 2.2% and -33.8% | [5] -3.45% and -31.3% | [6] 6.1% and -10.3%

COC1C(C)OCOC2COCOC21 (centres undefined)
inactive: [1] 17.4% and -6.3% | [2] 2.2% and -13.2% | [3] 4.15% and -8.6% | [4] 0.5% and -19.8% | [5] 9.05% and -3.8% | [6] 7.4% and -0.45%

O=C(CCc1ccccc1)CCc1ccccc1
inactive: [1] -28.6% and 33.6% | [2] -4.3% and 4.85% | [3] 28.8% and 7.55% | [4] -30.9% and 27.6% | [5] 0.55% and 35.2% | [6] -20.4% and 26.6%

CC(=O)c1c(-c2ccc(Cl)cc2)c(C#N)c(=S)n(C2OC(CO)C(O)C(O)C2O)c1-c1ccccc1 (centres undefined)
inactive: [1] 5.1% and 4.5% | [2] 1.95% and 6.1% | [3] 28.1% and 34.5% | [4] 33.1% and -7.6% | [5] -2.95% and 39.5% | [6] 56.6% and 15.9%

COC1OC(COC(C)=O)C(OC(C)=O)C(OC(C)=O)C1NC(=O)N(CCCl)N=O (centres undefined)
inactive: [1] -0.5% and -15.6% | [2] -7.1% and -8.6% | [3] -1.2% and -13.6% | [4] 9.65% and 20.3% | [5] 7.95% and 16.2% | [6] -10.5% and -14%

C=CCC(N)C(=O)O (centres undefined)
inactive: [1] -11.9% and -1% | [2] -20.6% and -4.45% | [3] 4.95% and -1.85% | [4] 13.5% and 2.3% | [5] -10.6% and 8.3% | [6] -1.7% and -3%

CSCCC(NC(=O)CN)C(=O)O (centres undefined)
inactive: [1] 8.7% and -6.35% | [2] -14.6% and -11.8% | [3] 3% and -2.45% | [4] 14.4% and 0.15% | [5] -7.15% and -13.8% | [6] 5.35% and -7.05%

NCCCNCCCCNCCCN
inactive: [1] 14.1% and -12.6% | [2] 30.6% and -27.4% | [3] 14.2% and -14.9% | [4] 8.5% and -10.2% | [5] 28% and -15.6% | [6] 19.6% and 3%

COC(=O)NC1C(=O)OC(C2OC2(C)C)C1(C)C (centres undefined)
inactive: [1] -4% and -2.5% | [2] -22.9% and -12.8% | [3] -5.3% and -32.8% | [4] 4.35% and -7.9% | [5] -17.1% and -31.4% | [6] -6.15% and -27.4%

COc1ccccc1/C=C/C(=O)O
inactive: [1] 30.8% and 25.7% | [2] -7.85% and 14.2% | [3] -5.2% and -7.85% | [4] -7.8% and -13.9% | [5] 3.95% and 10.9% | [6] -22.4% and 6.65%

C=Cc1c(C)c2cc3[nH]c(cc4nc(cc5nc(cc1[nH]2)C(C)=C5CCC(=O)O)C(CCC(=O)O)=C4C)c(C)c3C=C
inactive: [1] 6.5% and 13% | [2] 1.5% and -13.3% | [3] 9.05% and 12.7% | [4] 10.2% and 10.5% | [5] 0.65% and -0.1% | [6] 32.6% and 27.1%

CN(C)CC1CCCC(CN2CCCCC2)C1=O (centres undefined)
inactive: [1] -13.3% and -7.95% | [2] -37.8% and 9.7% | [3] -33.5% and 8.2% | [4] 4.6% and -38.9% | [5] -11.6% and -9.5% | [6] -6.4% and 9.4%

CCCCCCCC/C=C\CCCCCCCCOCC(O)CO (centres undefined)
inactive: [1] -8.65% and -26.1% | [2] -25.6% and -20.9% | [3] -1.8% and -4% | [4] -17.9% and 3.35% | [5] -25.4% and -31.6% | [6] -27.6% and -20.8%

CC(=O)Nc1ccc(S(=O)c2ccc(NC(C)=O)cc2)cc1
inactive: [1] -25.6% and 12% | [2] -21.3% and 9.5% | [3] -45.5% and 12.1% | [4] 7.1% and -22.4% | [5] -15.6% and 10.3% | [6] -34.8% and 24.6%

O=C(O)/C=C/C=C/C(=O)O
inactive: [1] -5.1% and 14.2% | [2] -4.45% and -10.2% | [3] -3.8% and -1.95% | [4] 7.8% and -17.9% | [5] -0.8% and -14.6% | [6] -10.6% and 2.75%

CC(C)C(=O)/C=C/c1ccccc1
inactive: [1] 11.1% and 21.2% | [2] -2.4% and -2.75% | [3] 10% and -5.25% | [4] 18.2% and -12.6% | [5] 7.7% and -3.95% | [6] 17.8% and 8%

CN(C)CC1COC2Cc3ccccc3C1O2 (centres undefined)
inactive: [1] -43.2% and -0.75% | [2] -22.1% and -20.2% | [3] -17.2% and -1.65% | [4] -46.1% and 20.9% | [5] -19.1% and 21.5% | [6] -29.3% and 1.95%

Cn1c(=O)c2[nH]cnc2n(C)c1=O
inactive: [1] 4.5% and 10.1% | [2] -16.1% and 2.3% | [3] -35.5% and -20.8% | [4] -23.8% and -9.25% | [5] -3.95% and -2.2% | [6] 19.1% and 2.8%

O=C1CCSSCCC(=O)NCCN1
inactive: [1] 7.95% and -6.4% | [2] 8.6% and -3.25% | [3] -5.75% and 5.55% | [4] -2.5% and 14.3% | [5] 6.65% and 29% | [6] 16.2% and 0.4%
